# From PubChem BioAssay (NCI)
# Compounds without any hit were thinned out: in the full panel of roughly 79,000, 15% have a hit. Unmarked numbers belong to inactive results. The source made the active and inactive calls. Rule as the data show it: active = growth inhibition above about 70%; inactive = the rest.
# What was measured:
# [1] = NCI Yeast Anticancer Drug Screen. Data for the mlh1 strain (AID 171);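 also: 0% = growth of vehicle-treated control cultures of the same strain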; settings: S. cerevisiae mlh1 strain growth inhibition, hits give high values
# In short: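 Here the genetically defined yeast mutant is grown with each compound, and the extent to which its growth falls below that of vehicle-exposed cells is reported.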
# [2] = NCI Yeast Anticancer Drug Screen. Data for the sgs1 strain (AID 173);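 also: 0% = growth of vehicle-only control cultures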; settings: S. cerevisiae sgs1 mutant, hits give high values
# In short: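 Relative growth inhibition, referenced to vehicle, was determined in a yeast strain with a defined alteration affecting DNA damage repair or cell cycle control after compound exposure.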
# [3] = NCI Yeast Anticancer Drug Screen. Data for the mlh1 rad18 strain (AID 175); settings: S. cerevisiae mlh1 rad18 strain growth inhibition, hits give high values
# In short: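 In this whole-cell yeast screen, a strain with altered DNA damage repair is challenged with compound, and its growth is measured against matched vehicle-treated controls.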
# [4] = NCI Yeast Anticancer Drug Screen. Data for the rad18 strain (AID 177); settings: S. cerevisiae rad18 mutant growth inhibition, hits give high values
# In short: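 Screen uses a yeast strain with a defined lesion in DNA damage repair; compound effect is read as loss of growth compared to untreated vehicle cultures.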
# [5] = NCI Yeast Anticancer Drug Screen. Data for the rad52 strain (AID 147);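 also: 0% = growth of vehicle-treated control cultures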; settings: S. cerevisiae rad52 mutant growth inhibition, hits give high values
# In short: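 Measured: yeast growth inhibition. System: strain with a defined DNA damage repair alteration. Reference: vehicle-treated control cultures.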
# [6] = NCI Yeast Anticancer Drug Screen. Data for the wt1 strain (AID 149);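 also: 0% = growth of vehicle-treated wt1 cultures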; settings: S. cerevisiae wt1 strain (SPY 50644) growth inhibition, hits give high values
# In short: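 Readout: yeast growth inhibition, normalised to vehicle controls, in the wt1 strain exposed to test compounds.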
# [7] = NCI Yeast Anticancer Drug Screen. Data for the rad50EPP+ strain (AID 151);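 also: 0% = growth of vehicle-treated control cultures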; settings: S. cerevisiae rad50 mutant strain, hits give high values
# In short: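 One strain with a rad50 alteration (rad50EPP+) was compound-treated, its growth then compared to that of vehicle controls.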
# [8] = NCI Yeast Anticancer Drug Screen. Data for the mgt1 strain (AID 153); settings: S. cerevisiae mgt1 mutant growth inhibition, hits give high values
# In short: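 After exposure of the mgt1 yeast mutant to compound, growth was measured and reported as inhibition compared with vehicle controls.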
# [9] = NCI Yeast Anticancer Drug Screen. Data for the rad50 strain (AID 155);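 also: 0% = growth of vehicle-only cultures of the same strain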; settings: S. cerevisiae rad50 strain growth inhibition, hits give high values
# In short: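 Compounds were tested on a yeast strain with an engineered DNA damage repair alteration; the reported value is growth inhibition normalised to vehicle treatment.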
# [10] = NCI Yeast Anticancer Drug Screen. Data for the mec2-1 strain (AID 157); settings: S. cerevisiae mec2-1 strain, hits give high values
# In short: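 Test agents were screened against the mec2-1 yeast strain, with defined DNA repair or cell cycle alteration. Growth was scored as inhibition against vehicle-only controls.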
# [11] = NCI Yeast Anticancer Drug Screen. Data for the rad14 strain (AID 159);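 also: 0% = growth of vehicle-treated control cultures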; settings: S. cerevisiae rad14 strain growth inhibition, hits give high values
# In short: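 Compound-treated yeast with a defined DNA-repair lesion; growth inhibition normalised to vehicle-treated cultures.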
# [12] = NCI Yeast Anticancer Drug Screen. Data for the sgs1 mgt1 strain (AID 161);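 also: 0% = growth of cultures given vehicle only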; settings: S. cerevisiae sgs1 mgt1 strain, hits give high values
# In short: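 Read-out: growth inhibition vs vehicle controls. Cells: mutant yeast strain deficient in DNA damage repair.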
# [13] = NCI Yeast Anticancer Drug Screen. Data for the cln2 rad14 strain (AID 165);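 also: 0% = growth equal to vehicle treated cultures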; settings: S. cerevisiae cln2 rad14 strain, hits give high values
# In short: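 Growth of compound-exposed yeast (cln2 rad14 genotype) measured and expressed as inhibition relative to vehicle.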
# [14] = NCI Yeast Anticancer Drug Screen. Data for the bub3 strain (AID 167); settings: S. cerevisiae bub3 mutant strain, hits give high values
# In short: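 Growth of a checkpoint-deficient yeast mutant is measured after compound exposure. Values represent inhibition relative to vehicle.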
# [15] = NCI Yeast Anticancer Drug Screen. Data for the wt2 strain (AID 169);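 also: 0% = growth of vehicle-treated yeast cultures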; settings: S. cerevisiae wt2 strain growth inhibition, hits give high values
# In short: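 Genetically defined yeast strains from a DNA-repair/cell-cycle panel were used. Compound-exposed yeast growth was measured, and the inhibition was calculated relative to vehicle treatment.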
# [16] = NCI Yeast Anticancer Drug Screen. Data for the CLN2oe strain (AID 163);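 also: 0% = growth of vehicle-only control cultures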; settings: S. cerevisiae CLN2oe strain, hits give high values
# In short: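 Here, growth inhibition in a cell-cycle-altered yeast strain after compound exposure was quantified against vehicle control growth.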
# [17] = at 5.0 µM (retest, dose inferred, filed as 0.5)
# [18] = at 50.0 µM (retest, dose inferred, filed as 5.0)
compound,measurement,setting,value
CCCC/C=C1\CCC(CN2CCCC2)C1=O (centres undefined),growth inhibition,[1]; at 1.2 µM,22%
same,growth inhibition,[1]; at 3.7 µM,36%
same,growth inhibition,[1]; at 11.0 µM,56%
same,growth inhibition,[1]; at 33.0 µM,76% (active)
same,growth inhibition,[1]; at 100.0 µM,97% (active)
same,growth inhibition,[2]; at 1.2 µM,-1%
same,growth inhibition,[2]; at 3.7 µM,22%
same,growth inhibition,[2]; at 11.0 µM,44%
same,growth inhibition,[2]; at 33.0 µM,67%
same,growth inhibition,[2]; at 100.0 µM,94% (active)
same,growth inhibition,[3]; [17],41%
same,growth inhibition,[3]; [18],80% (active)
same,growth inhibition,[3]; at 50.0 µM,73.5% (active)
same,growth inhibition,[4]; at 1.2 µM,-3%
same,growth inhibition,[4]; at 3.7 µM,15%
same,growth inhibition,[4]; at 11.0 µM,34%
same,growth inhibition,[4]; at 33.0 µM,65%
same,growth inhibition,[4]; at 100.0 µM,92% (active)
Nc1cccc(-c2cc[cH-]c2)c1.[Fe+2].c1cc[cH-]c1,growth inhibition,[5]; at 1.2 µM,-2%
same,growth inhibition,[5]; at 3.7 µM,6%
same,growth inhibition,[5]; at 11.0 µM,15%
same,growth inhibition,[5]; at 33.0 µM,39%
same,growth inhibition,[5]; at 100.0 µM,95% (active)
same,growth inhibition,[6]; at 1.2 µM,-1%
same,growth inhibition,[6]; at 3.7 µM,-3%
same,growth inhibition,[6]; at 11.0 µM,-3%
same,growth inhibition,[6]; at 33.0 µM,2%
same,growth inhibition,[6]; at 100.0 µM,50%
same,growth inhibition,[7]; at 1.2 µM,-1%
same,growth inhibition,[7]; at 3.7 µM,9%
same,growth inhibition,[7]; at 11.0 µM,21%
same,growth inhibition,[7]; at 33.0 µM,20%
same,growth inhibition,[7]; at 100.0 µM,76% (active)
same,growth inhibition,[8]; at 1.2 µM,-4%
same,growth inhibition,[8]; at 3.7 µM,-3%
same,growth inhibition,[8]; at 11.0 µM,-2%
same,growth inhibition,[8]; at 33.0 µM,4%
same,growth inhibition,[8]; at 100.0 µM,93% (active)
same,growth inhibition,[9]; at 1.2 µM,-3%
same,growth inhibition,[9]; at 3.7 µM,3%
same,growth inhibition,[9]; [17],-14%
same,growth inhibition,[9]; at 11.0 µM,16%
same,growth inhibition,[9]; at 33.0 µM,35%
same,growth inhibition,[9]; [18],15%
same,growth inhibition,[9]; at 50.0 µM,35.5%
same,growth inhibition,[9]; at 100.0 µM,96% (active)
same,growth inhibition,[10]; at 1.2 µM,-2%
same,growth inhibition,[10]; at 3.7 µM,-3%
same,growth inhibition,[10]; [17],-18%
same,growth inhibition,[10]; at 11.0 µM,-3%
same,growth inhibition,[10]; at 33.0 µM,3%
same,growth inhibition,[10]; [18],-10%
same,growth inhibition,[10]; at 50.0 µM,38.5%
same,growth inhibition,[10]; at 100.0 µM,79% (active)
same,growth inhibition,[11]; at 1.2 µM,0%
same,growth inhibition,[11]; at 3.7 µM,6%
same,growth inhibition,[11]; at 11.0 µM,14%
same,growth inhibition,[11]; at 33.0 µM,25%
same,growth inhibition,[11]; at 100.0 µM,96% (active)
same,growth inhibition,[12]; [17],-9%
same,growth inhibition,[12]; [18],7%
same,growth inhibition,[12]; at 50.0 µM,31.4%
same,growth inhibition,[13]; [17],-8%
same,growth inhibition,[13]; [18],9%
same,growth inhibition,[13]; at 50.0 µM,17.6%
same,growth inhibition,[14]; at 1.2 µM,6%
same,growth inhibition,[14]; at 3.7 µM,6%
same,growth inhibition,[14]; [17],5%
same,growth inhibition,[14]; at 11.0 µM,7%
same,growth inhibition,[14]; at 33.0 µM,27%
same,growth inhibition,[14]; [18],68%
same,growth inhibition,[14]; at 50.0 µM,58.2%
same,growth inhibition,[14]; at 100.0 µM,86% (active)
same,growth inhibition,[15]; at 1.2 µM,6%
same,growth inhibition,[15]; at 3.7 µM,4%
same,growth inhibition,[15]; at 11.0 µM,9%
same,growth inhibition,[15]; at 33.0 µM,3%
same,growth inhibition,[15]; at 100.0 µM,95% (active)
same,growth inhibition,[1]; at 1.2 µM,-3%
same,growth inhibition,[1]; at 3.7 µM,2%
same,growth inhibition,[1]; at 11.0 µM,8%
same,growth inhibition,[1]; at 33.0 µM,23%
same,growth inhibition,[1]; at 100.0 µM,96% (active)
same,growth inhibition,[2]; at 1.2 µM,-10%
same,growth inhibition,[2]; at 3.7 µM,-30%
same,growth inhibition,[2]; at 11.0 µM,11%
same,growth inhibition,[2]; at 33.0 µM,54%
same,growth inhibition,[2]; at 100.0 µM,99% (active)
same,growth inhibition,[3]; [17],-21%
same,growth inhibition,[3]; [18],39%
same,growth inhibition,[3]; at 50.0 µM,55.5%
same,growth inhibition,[4]; at 1.2 µM,-4%
same,growth inhibition,[4]; at 3.7 µM,7%
same,growth inhibition,[4]; at 11.0 µM,26%
same,growth inhibition,[4]; at 33.0 µM,50%
same,growth inhibition,[4]; at 100.0 µM,97% (active)
CC(/C=C/c1ccc([N+](=O)[O-])o1)=N/N1CC(CN2CCOCC2)OC1=O (centres undefined),growth inhibition,[5]; at 1.2 µM,-5%
same,growth inhibition,[5]; at 3.7 µM,5%
same,growth inhibition,[5]; at 11.0 µM,48%
same,growth inhibition,[5]; at 33.0 µM,94% (active)
same,growth inhibition,[5]; at 100.0 µM,98% (active)
same,growth inhibition,[6]; at 1.2 µM,2%
same,growth inhibition,[6]; at 3.7 µM,11%
same,growth inhibition,[6]; at 11.0 µM,36%
same,growth inhibition,[6]; at 33.0 µM,66%
same,growth inhibition,[6]; at 100.0 µM,96% (active)
same,growth inhibition,[7]; at 1.2 µM,-4%
same,growth inhibition,[7]; at 3.7 µM,4%
same,growth inhibition,[7]; at 11.0 µM,34%
same,growth inhibition,[7]; at 33.0 µM,58%
same,growth inhibition,[7]; at 100.0 µM,76% (active)
same,growth inhibition,[8]; at 1.2 µM,-2%
same,growth inhibition,[8]; at 3.7 µM,-4%
same,growth inhibition,[8]; at 11.0 µM,12%
same,growth inhibition,[8]; at 33.0 µM,30%
same,growth inhibition,[8]; at 100.0 µM,85% (active)
same,growth inhibition,[9]; at 1.2 µM,-9%
same,growth inhibition,[9]; at 3.7 µM,-6%
same,growth inhibition,[9]; [17],9%
same,growth inhibition,[9]; at 11.0 µM,35%
same,growth inhibition,[9]; at 33.0 µM,90% (active)
same,growth inhibition,[9]; [18],90% (active)
same,growth inhibition,[9]; at 50.0 µM,91.8% (active)
same,growth inhibition,[9]; at 100.0 µM,97% (active)
same,growth inhibition,[10]; at 1.2 µM,2%
same,growth inhibition,[10]; at 3.7 µM,0%
same,growth inhibition,[10]; [17],7%
same,growth inhibition,[10]; at 11.0 µM,1%
same,growth inhibition,[10]; at 33.0 µM,29%
same,growth inhibition,[10]; [18],90% (active)
same,growth inhibition,[10]; at 50.0 µM,55.6%
same,growth inhibition,[10]; at 100.0 µM,94% (active)
same,growth inhibition,[12]; [17],22%
same,growth inhibition,[12]; [18],93% (active)
same,growth inhibition,[12]; at 50.0 µM,91.3% (active)
same,growth inhibition,[16]; at 1.2 µM,-9%
same,growth inhibition,[16]; at 3.7 µM,-9%
same,growth inhibition,[16]; at 11.0 µM,-2%
same,growth inhibition,[16]; at 33.0 µM,44%
same,growth inhibition,[16]; at 100.0 µM,90% (active)
same,growth inhibition,[13]; [17],6%
same,growth inhibition,[13]; [18],90% (active)
same,growth inhibition,[13]; at 50.0 µM,53.5%
same,growth inhibition,[14]; at 1.2 µM,-6%
same,growth inhibition,[14]; at 3.7 µM,-3%
same,growth inhibition,[14]; [17],3%
same,growth inhibition,[14]; at 11.0 µM,2%
same,growth inhibition,[14]; at 33.0 µM,27%
same,growth inhibition,[14]; [18],87% (active)
same,growth inhibition,[14]; at 50.0 µM,41.8%
same,growth inhibition,[14]; at 100.0 µM,94% (active)
same,growth inhibition,[15]; at 1.2 µM,-3%
same,growth inhibition,[15]; at 3.7 µM,11%
same,growth inhibition,[15]; at 11.0 µM,49%
same,growth inhibition,[15]; at 33.0 µM,79% (active)
same,growth inhibition,[15]; at 100.0 µM,98% (active)
same,growth inhibition,[1]; at 1.2 µM,-14%
same,growth inhibition,[1]; at 3.7 µM,-6%
same,growth inhibition,[1]; at 11.0 µM,-2%
same,growth inhibition,[1]; at 33.0 µM,42%
same,growth inhibition,[1]; at 100.0 µM,91% (active)
same,growth inhibition,[2]; at 1.2 µM,-8%
same,growth inhibition,[2]; at 3.7 µM,3%
same,growth inhibition,[2]; at 11.0 µM,69%
same,growth inhibition,[2]; at 33.0 µM,93% (active)
same,growth inhibition,[2]; at 100.0 µM,97% (active)
same,growth inhibition,[3]; [17],63%
same,growth inhibition,[3]; [18],95% (active)
same,growth inhibition,[3]; at 50.0 µM,93.5% (active)
same,growth inhibition,[4]; at 1.2 µM,24%
same,growth inhibition,[4]; at 3.7 µM,89% (active)
same,growth inhibition,[4]; at 11.0 µM,97% (active)
same,growth inhibition,[4]; at 33.0 µM,97% (active)
same,growth inhibition,[4]; at 100.0 µM,98% (active)
